Source: PubChem (several laboratories)
Hits are enriched below; roughly 27% of the tested compounds scored in any of these assays.
Cav32 inh: human Cav3.2 channel inhibition, primary screen; B-score at 10 µM; O95180; AID 449739; actives 4% (n = 100,000); Cav3.2-expressing cells, Fluo-4 calcium fluorescence FDSS; active compounds read low;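 active means single-dose well whose peak fluorescence ratio is a statistical outlier from its plate by either plate-standardised score or position-corrected B-score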
CYP2C19 inh: blocks human cytochrome P450 2C19; actives 21% (n = 96,000); AID 778; P33261; CYP2C19 Supersomes, luciferin-H EGE luminescence, 30 min; inhibition, % at 5 µM;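 active means CYP2C19 inhibition above a set limit at 5 µM in the primary screen, cut at about 50% in these data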;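 further: plate controls were negative control wells for no effect and 2.5 mM tranylcypromine positive control for full effect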
CYP2C9 inh: inhibitors of human CYP2C9 | P11712 | CYP2C9 Supersomes, luciferin-H conversion, luminescence | inhibition, % at 5 µM | actives 20% (n = 96,000);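 active means blocking of liver enzyme CYP2C9 beyond about 50% at 5 µM, limit read from the data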
CYP2C19 activ: increases human CYP2C19 enzyme activity | P33261 | recombinant CYP2C19, luciferin-H EGE luminescence; active compounds read high; 0 = fully inhibited enzyme, 1 = untreated enzyme | activation factor at 5 µM | 96,000 tested, under 10 active | AID 1025;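 active means activation factor of at least 2 at 5 µM in the primary screen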;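 further: 0 = wells with 2.5 mM tranylcypromine and 1 = vehicle-only wells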
CYP2C9 act: increases human cytochrome P450 2C9 activity. activation factor at 5 µM. actives 1.4% (n = 96,000). AID 1024. P11712. recombinant CYP2C9, luciferin-H conversion, luminescence; active compounds read high; factor 1 = untreated enzyme, 0 = blocked;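 active means activation factor of 2 or more for CYP2C9 at a 5 µM dose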;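 further: 0 = sulfaphenazole-blocked wells and 1 = vehicle-only wells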
* = called active by the depositor; nt = no result given.

SMILES | Cav32 inh | CYP2C19 inh | CYP2C9 inh | CYP2C19 activ | CYP2C9 act
Cc1ccc(C2CC(=O)N3CN(c4ccc(Br)cc4)CSC3=C2C#N)o1 (stereo not given) | -4 | 90* | 98* | 0.1 | 0
COc1cc(-c2nnn(CC(=O)NC3CCS(=O)(=O)C3)n2)ccc1OCc1ccccc1 (stereo not given) | 0.64 | 52* | 69* | 0.5 | 0.3
O=c1n(CCCN2CCN(c3cccc(Cl)c3)CC2)nc2ccccn12 | 0.37 | nt | nt | nt | nt
Cc1nn(Cc2ccc(Cl)c(Cl)c2)c(C)c1NC(=O)c1noc2c1CCCCC2 | -2.7 | 6 | 6 | 0.9 | 0.9
Cc1ccc(NC(NC(=O)c2cccs2)C(Cl)(Cl)Cl)cc1C (stereo not given) | -3 | 12 | 56* | 0.9 | 0.4
O=C(NC12CC3CC(CC(C3)C1)C2)c1ccc(COc2ccc(Cl)cc2[N+](=O)[O-])o1 | -2 | 41 | 75* | 0.6 | 0.3
CCOC(=O)NC(c1cccc(Cl)c1)C1CCCCCC1=O (stereo not given) | 0.0078 | 97* | 56* | 0 | 0.4
COc1ccc(OCCCC(=O)Nc2nncs2)cc1 | -0.027 | nt | nt | nt | nt
CCOC(=O)c1sc(NC(=O)c2cccs2)cc1C | -0.059 | 43 | 65* | 0.6 | 0.4
C[C@@H]1NC(=O)N[C@@H]1CCCCCC(=O)O | -0.048 | nt | nt | nt | nt
COC(=O)c1cc(OC)c(OC)cc1NC(=O)c1ccc(OC)c(OC)c1 | 2 | 9 | -11 | 0.9 | 1.1
COc1ccccc1N(CC(=O)NCC1CCCO1)C(=O)CNS(=O)(=O)c1ccc(C)cc1 (stereo not given) | -1.1 | -1 | 4 | 1 | 1
O=C(O)C1CCCCC1C(=O)Nc1ccccc1Nc1ccccc1 (stereo not given) | 0.54 | 56* | 86* | 0.4 | 0.1
CC1CCCC(NC(=O)c2ccc3c(c2)N(Cc2ccccc2)C(=O)CS3=O)C1C (stereo not given) | -0.096 | 42 | 76* | 0.6 | 0.2
Cc1cc(C=O)c(C)n1-c1ccc(N2CCOCC2)cc1 | 1.1 | nt | nt | nt | nt
COc1ccc(C2CC(C(F)(F)F)n3ncc(C(=O)Nc4cccc(O)c4)c3N2)cc1OC (stereo not given) | 0.6 | 19 | 50* | 0.8 | 0.5
Cc1ccc(NS(=O)(=O)N(C)C)cc1 | 0.74 | nt | nt | nt | nt
Cc1ccc(NC(=O)c2cccc3c2-c2ccccc2C3=O)cc1C | -0.76 | 84* | 68* | 0.2 | 0.3
O=C(CN(Cc1cccs1)C(=O)CNS(=O)(=O)c1ccccc1)NCc1ccco1 | nt | 52* | 27 | 0.5 | 0.7
O=[N+]([O-])c1cnccc1Nc1ccccc1 | -0.12 | 98* | 92* | 0 | 0.1
Cc1cc(C=O)c(C)n1-c1cc(C(F)(F)F)ccc1N1CCOCC1 | -1.5 | 92* | 21 | 0.1 | 0.8
O=C(Nc1cc(C(F)(F)F)ccc1N1CCOCC1)C1Cc2ccccc2CN1C(=O)c1ccco1 (stereo not given) | -8.8* | 90* | 96* | 0.1 | 0
Cc1ccc(CSc2nc3c(c(SCC(=O)O)n2)CCCC3)cc1 | -1.9 | -3 | 32 | 1 | 0.7
Cc1cccc(NC(=O)c2ccccc2C(=O)O)c1 | 0.068 | -14 | -22 | 1.1 | 1.2
COc1ccccc1OCc1nnc(SCC(=O)Nc2ccc(C)cc2)n1C | -0.31 | 48 | -104 | 0.5 | 2*
SMILES | Cav32 inh | CYP2C19 inh | CYP2C9 inh | CYP2C19 activ | CYP2C9 act
Cc1cccc(/C=C2\CCC(=C3SCCCS3)C2=O)c1 | -0.49 | 4 | -9 | 1 | 1.1
CCn1c(SCC(=O)Nc2nc(-c3ccc(C)cc3)cs2)nnc1-c1ccccc1 | -1.8 | 42 | 85* | 0.6 | 0.2
NC(=O)C(CC(=O)O)NC(=O)[C@@H]1CCCNc2c(I)cc([N+](=O)[O-])cc2C(=O)N[C@@H](CO)C(=O)N[C@@H](Cc2ccc(O)cc2)C(=O)N1 (stereo not given in full) | -1.5 | nt | nt | nt | nt
CCOC(=O)/C=C1\SCC(=O)N1CC(=O)NC1CCCCC1 | 0.51 | 67* | 3 | 0.3 | 1
CN(c1ccc(C(=O)O)cc1)S(=O)(=O)c1ccc(Cl)cc1 | 1.6 | -7 | -8 | 1.1 | 1.1
O=C(COC(=O)c1ccc(Br)o1)NCc1ccco1 | 0.6 | nt | nt | nt | nt
Cc1cccc(N2CCN(C(=O)CCNS(=O)(=O)c3ccc4c(c3)CCC(=O)N4)CC2)c1C | 1 | -3 | 58* | 1 | 0.4
CCSc1ccccc1C(=O)N1CCCC1 | 0.62 | 14 | 18 | 0.9 | 0.8
Cc1cc(-c2ccccc2)nc(N(C)NC(=O)c2ccc(Cl)cc2)c1S(C)(=O)=O | 0.77 | 2 | 40 | 1 | 0.6
Cc1[nH]nc2c1C(C1CC=CCC1)C(C#N)=C(N)O2 (stereo not given) | -0.045 | 24 | 46 | 0.8 | 0.5
Cc1cc2n(n1)C(c1sccc1C)Nc1ccccc1-2 (stereo not given) | -0.63 | 66* | 56* | 0.3 | 0.4
CCn1c(N2CCN(C(=S)NC)CC2)nc2ccccc21 | 1.3 | 66* | 33 | 0.3 | 0.7
CCN(CC)c1ccc(CC(=O)NC(C)Cc2ccccc2)cc1 (stereo not given) | -1.8 | 82* | 60* | 0.2 | 0.4
O=C(c1cccnc1NCc1ccc(F)cc1)N1CCOCC1 | 1.4 | 15 | 8 | 0.9 | 0.9
O=C(O)c1ccccc1NCN1C(=O)C2CC=C(Cl)CC2C1=O (stereo not given) | 0.57 | 3 | 2 | 1 | 1
CC(O)Cc1cn([C@@H](CCCCNC(=O)OC(C)(C)C)C(=O)N2CCN(C(=O)OC(C)(C)C)CC2)nn1 (stereo not given in full) | -0.63 | nt | nt | nt | nt
Cc1ccnc(N2CCC(C(=O)NNC(=O)c3ccccc3C)CC2)n1 | 0.89 | 18 | 18 | 0.8 | 0.8
CCn1c(C2CC(=O)N(c3ccc(C)c(C)c3)C2)nc2ccccc21 (stereo not given) | 0.88 | 53* | 31 | 0.5 | 0.7
Cc1onc(-c2ccccc2Cl)c1C(=O)Nc1ccc(F)c(F)c1 | -4.1* | 90* | 70* | 0.1 | 0.3
O=C(CSc1nc2ccc(Cl)cc2[nH]1)c1ccc2c(c1)OCO2 | -1.2 | 26 | 66* | 0.7 | 0.3
O=[N+]([O-])c1ccc(N2CCN(S(=O)(=O)c3ccc(Cl)cc3)CC2)cc1NCc1cccnc1 | 0.047 | 5 | 53* | 1 | 0.5
CCN(CC)CCCNC(=O)C1c2ccccc2C(=O)N1Cc1ccc(C)cc1 (stereo not given) | -0.54 | -16 | -10 | 1.2 | 1.1
OCC1CCCN1C(=S)Nc1ccccc1 (stereo not given) | 0.11 | 27 | -9 | 0.7 | 1.1
O=C(NCCOCC(F)(F)C(F)F)c1cc(F)c(F)cc1Cl | 0.27 | 38 | 15 | 0.6 | 0.9
Cc1ccc(S(=O)(=O)N2CCCCC2)cc1C(=O)Nc1ncn[nH]1 | nt | -2 | -97 | 1 | 2*
CCCCCCN=CC1=C(O)C(C(=O)OC)C(C)(C)CC1=O (stereo not given) | nt | 47 | 42 | 0.5 | 0.6
O=C(CSc1nnc(-c2cnccn2)n1Cc1ccco1)c1ccccc1 | -0.003 | 35 | 38 | 0.7 | 0.6
